Data: PubChem BioAssay (EPA / NIEHS)
Records with an inconclusive call do not appear. The source made the active and inactive calls. The calls were made as follows: active = hit-call score of the fitted dose curve at least 0.9, where 1 is the maximum; inconclusive = response in the unintended direction; inactive = score below 0.9.

What follows are compounds tested against Estrogen receptor (Homo sapiens) + Estrogen receptor beta (Homo sapiens) (UniProt P03372+Q92731) (assay: OT_ER_ERaERb_1440: Odyssey Thera (OT) 24-hour HEK293T Protein-Complementation Assay for Estrogen Receptor-alpha/-beta Homodimer (AID 2283356);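 also: hits raise reporter fluorescence and both agonists and antagonists give an increase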).
Experimental: OT_ER_ERaERb_1440 is a cell-based assay that uses HEK293T, a human kidney cell line, with measurements taken at 24 hours after chemical dosing in a 384-well plate.OT_ER_ERaERb_1440 is one of one assay component(s) measured or calculated from the OT_ER_ERaERb_1440 assay. It is designed to make measurements of protein fragment complementation, a form of binding reporter, as detected with fluorescence intensity signals by Protein-fragment Complementation technology.Data from the assay component OT_ER_ERaERb_1440 was analyzed into 1 assay endpoint. This assay endpoint, OT_ER_ERaERb_1440, was analyzed in the positive analysis fitting direction relative to DMSO as the negative control and baseline of activity. Using a type of binding reporter, measures of receptor for gain-of-signal activity can be used to understand the binding at the pathway-level as they relate to the gene ESR1 and ESR2. Furthermore, this assay endpoint can be referred to as a primary readout, because the performed assay has only produced 1 assay endpoint. To generalize the intended target to other relatable targets, this assay endpoint is annotated to the nuclear receptor intended target family, where the subfamily is steroidal.
Protein-fragment complementation assay, or PCA, is a method for the identification and quantification of protein-protein interactions. In the PCA, the proteins of interest ("bait" and "prey") are each covalently linked to fragments of a third protein (e.g. DHFR, which acts as a "reporter"). Interaction between the bait and the prey proteins brings the fragments of the reporter protein in close proximity to allow them to form a functional reporter protein whose activity can be measured. The OT ER alpha / ER beta assay is a heterodimer PCA of the ligand binding domain (LBD) of ER alpha (amino acids 310-547) and human ER beta (amino acids 263-489) stably expressed in HEK293T cells. […] Fluorescent signal in the basal state of the assay is very low and is primarily punctuate and cytoplasmic. Modulation of this assay is quantified as an increase in mean fluorescence intensity in the nucleus (for agonists) or in the nucleus and cytoplasm (antagonists) relative to vehicle controls, and can be quantified on a high content imaging device or a laser scanning cytometer. The latter instrument is favored for this assay because of the rapid mode of data acquisition, the ability to acquire data from the entire cell population in a well (as opposed to a fraction of the well on the high content devices) and the larger dynamic range typically achieved with this instrument. To assess sensitivity of the ER alpha/ER beta LBD assay to ligand, cells were treated with the ER agonist 17- beta-estradiol (E2) in 10-point concentration- response format for 24 hours and monitored response on a laser scanning plate cytometer (Acumen eX3; TTP Lab Tech).

Chain of Estrogen receptor (Homo sapiens) + Estrogen receptor beta (Homo sapiens) (P03372 whole entry, looked up, the tested form may be a part): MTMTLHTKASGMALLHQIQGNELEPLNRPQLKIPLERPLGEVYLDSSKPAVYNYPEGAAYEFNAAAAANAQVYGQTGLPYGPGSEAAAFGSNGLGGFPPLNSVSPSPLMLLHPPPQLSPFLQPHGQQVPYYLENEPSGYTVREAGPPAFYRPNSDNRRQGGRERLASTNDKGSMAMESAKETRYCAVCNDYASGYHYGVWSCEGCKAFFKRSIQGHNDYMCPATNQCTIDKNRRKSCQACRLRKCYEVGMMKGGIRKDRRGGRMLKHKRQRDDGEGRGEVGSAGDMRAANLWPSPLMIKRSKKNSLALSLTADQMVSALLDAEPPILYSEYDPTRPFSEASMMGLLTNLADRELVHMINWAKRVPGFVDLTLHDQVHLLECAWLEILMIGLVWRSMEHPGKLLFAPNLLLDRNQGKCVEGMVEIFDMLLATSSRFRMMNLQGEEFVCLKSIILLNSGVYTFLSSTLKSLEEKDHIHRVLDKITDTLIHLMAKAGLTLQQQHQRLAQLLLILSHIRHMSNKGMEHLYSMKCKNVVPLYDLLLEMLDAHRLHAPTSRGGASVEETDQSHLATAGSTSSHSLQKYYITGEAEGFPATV
Chain of Estrogen receptor (Homo sapiens) + Estrogen receptor beta (Homo sapiens) (Q92731 whole entry, looked up, the tested form may be a part): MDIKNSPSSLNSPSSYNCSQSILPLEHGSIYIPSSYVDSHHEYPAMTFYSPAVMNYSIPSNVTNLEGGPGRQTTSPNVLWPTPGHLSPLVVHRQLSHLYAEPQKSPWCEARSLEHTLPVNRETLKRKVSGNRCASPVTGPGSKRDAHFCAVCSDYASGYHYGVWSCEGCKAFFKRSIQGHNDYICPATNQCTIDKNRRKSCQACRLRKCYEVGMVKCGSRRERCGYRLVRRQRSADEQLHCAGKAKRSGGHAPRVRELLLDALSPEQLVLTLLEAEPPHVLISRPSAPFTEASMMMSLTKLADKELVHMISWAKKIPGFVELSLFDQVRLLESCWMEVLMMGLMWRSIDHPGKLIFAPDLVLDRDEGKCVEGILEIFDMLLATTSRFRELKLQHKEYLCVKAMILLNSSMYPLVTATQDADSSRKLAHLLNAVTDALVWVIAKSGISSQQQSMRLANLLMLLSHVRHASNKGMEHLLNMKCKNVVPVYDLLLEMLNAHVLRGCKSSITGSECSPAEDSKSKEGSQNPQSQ

outcome, inactive:
C=CC(=O)NC(C)(C)CS(=O)(=O)O
CCOC(=O)Cc1cccc2ccccc12
CCCCCCCCCCCCCOP(=O)(O)O
O=C1C(N(CO)C(=O)NCO)N(CO)C(=O)N1CO (stereo not given)
CNC(=S)NN
CC(C)=CCC[C@H](C)CCO
CC(C)(C)c1ccc(-c2ccc(C(C)(C)C)cc2)cc1
CC1=CC[C@H]2C[C@@H]1C2(C)C
c1c[nH]cn1
CCCCC/C=C\C/C=C\CCCCCCCC(=O)OC
CC(C)c1ccc2cc(C(C)C)ccc2c1
NC(=O)N=NC(N)=O
CCOC(=O)CC
O=S1(=O)OC(c2ccc(O)cc2)(c2ccc(O)cc2)c2ccccc21
CC/C=C\C/C=C\C/C=C\CCCCCCCC(=O)O
CCCCCCCOC(=O)CCC
O=C(c1ccccc1)C1CCC1
O=C1CCCC1
CCO[Si](C)(OCC)OCC
CO[Si](OC)(OC)c1ccccc1
CN(C)c1ccc(N=Nc2ccccc2C(=O)O)cc1
O=C(C(Cl)Cl)N1CCOC12CCCCC2
Cc1cc(C)c(C(=O)O)c(C)c1
CC=C1CC2C=CC1C2 (stereo not given)
Cc1ccc(N/N=c2\c(=O)cc/c(=N/Nc3ccc(S(=O)(=O)O)cc3)c2=O)c(C)c1
NC(=O)c1ccccc1O
CCCc1ccc(OC)cc1
CC1=NN(c2cc(S(=O)(=O)O)ccc2Cl)C(=O)C1N=Nc1ccccc1 (stereo not given)
O=C(C=Cc1ccccc1)OCc1ccccc1
CCCCCCCCO[C@@H]1O[C@H](CO)[C@@H](O)[C@H](O)[C@H]1O
CCCCCCCC/C=C\CCCCCCCC(=O)OCCO
OC1CCCC1
CCCCC(CC)CCC(CC(C)C)OS(=O)(=O)O (stereo not given)
CC(=O)[C@H]1[C@H](C#N)C[C@H]2[C@@H]3CC=C4C[C@@H](O)CC[C@]4(C)[C@H]3CC[C@@]21C

AC50, active:
COC(=O)c1c(C)cc(O)c(C)c1O 61.8 µM
O=c1cc(-c2ccccc2)oc2ccccc12 57.3 µM
CN(C)c1ccc(C(=N)c2ccc(N(C)C)cc2)cc1 18.4 µM
CC(C)(C)c1ccc(OC(=O)c2ccccc2O)cc1 55.2 µM
Cc1ccc(C(C)c2ccc(C)c(C)c2)cc1C 83.6 µM
Oc1ccc(Cl)cc1Cc1cc(Cl)ccc1O 11.9 µM
